Screening data: PubChem BioAssay, several laboratories
This is a sample that favours compounds with a hit; in the whole collection about 4.4% have one here.
SUMO Mot1 rescue: yeast Mot1-301 growth rescue at high temperature, primary screen, SUMOylation pathway inhibitor project, S. cerevisiae, ATP luminescence, 38.5C; S. cerevisiae Mot1-301 growth rescue; percent above DMSO median, 100 means doubled; growth rescue, % at 18.8 µM; actives 1% (n = 320,000); AID 2716, 2010;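 active = every valid replicate shows activation above 250% relative to neutral control wells; inactive = the rest, any valid replicate at or below 250%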;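 note: OY570 slx delta 5 strain wells were the positive control but not used for scaling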
TIM10 inh: growth inhibitors of isogenic TIM10 control yeast, primary screen, counter-screen for tim10-1 yeast inhibitor project, luminescence, uHTS | S. cerevisiae TIM10 strain growth, BacTiter-Glo luminescence, 24 h | actives 1.4% (n = 330,000) | inhibition, % at 10 µM | AID 463195, 2010;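 active = inhibition of 40% or more at the single tested concentration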;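 note: wild-type TIM10 isogenic control strain grown at permissive 25 °C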
tim10-1 inh: growth inhibitors of tim10-1 mutant yeast, primary screen, luminescence, uHTS; S. cerevisiae tim10-1 ts strain growth, BacTiter-Glo, 24 h; inhibition, % at 20 µM; actives 2.2% (n = 330,000); AID 463190, 2010;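 active = inhibition of at least 40%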;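 note: mutant grown at 25 °C; 0% = DMSO wells with yeast and 100% = wells holding no yeast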
PfHsp90 set2: growth inhibition of PfHsp90-expressing yeast, primary screen, antimalarial PfHsp90 inhibitor project, S. cerevisiae, BacTiter-Glo luminescence, single point, set 2 | BacTiter-Glo ATP, 48 h; yeast lacking PDR1 and PDR3 efflux regulators | inhibition, % at 9.4 µM | actives 0.32% (n = 310,000);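 active = every replicate shows inhibition above about 80%, whatever the replicate mean, limit read from the data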;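 note: 0% = DMSO neutral controls and 100% = 20 µM radicicol positive controls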
tim23-1 inh: growth inhibitors of tim23-1 mutant yeast, primary screen, luminescence, uHTS; actives 1.3% (n = 330,000); AID 463212, 2010; inhibition, % at 20 µM; S. cerevisiae tim23-1 growth, BacTiter-Glo luminescence, 24 h;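 active = growth inhibition of the mutant yeast at or above 50%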;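 note: temperature-sensitive mutant grown at 25 °C; plate controls were DMSO-treated mutant yeast for no effect and medium wells lacking yeast for full effect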
tim10 confirm: growth inhibitors of wild-type TIM10 yeast, confirmation, counter-screen for tim10-1 synthetic lethality project, single concentration, luminescence, S. cerevisiae; shares compounds with TIM10 inh; S. cerevisiae tim10 strain growth, BacTiter-Glo luminescence, 24 h; inhibition, % at 10 µM; actives 63% (n = 4,600);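 active = inhibition of yeast growth at or above a set limit in either of two replicates at 10 µM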;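 note: this counterscreen used the strain with wild-type TIM10; 0% = yeast with DMSO and 100% = medium wells lacking yeast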
Starred values were filed as active, the others as inactive; . = no result shown.

SMILES	SUMO Mot1 rescue	TIM10 inh	tim10-1 inh	PfHsp90 set2	tim23-1 inh	tim10 confirm
COc1cccc(C(=O)N/N=C(/c2ccccc2)c2ccccn2)c1	47.7	40.1*	34.7	6.7	35.1	5.4
Cc1ccc(C(=O)OCC(=O)N2CCCC2)cc1	-13.7	-16.6	13.9	11.4	2.7	.
N/C(=N\OC(=O)Nc1ccccc1)c1ncc(C(F)(F)F)cc1Cl	6.1	25.0	25.7	-3.7	44.7	.
Cc1ccc2cc3c(NC(=O)CC(C)C)nn(C)c3nc2c1	12.5	6.8	27.3	-73.6	21.4	.
C=CCNc1nc(N)c([N+](=O)[O-])c(Nc2ccccc2OC)n1	25.9	40.9*	34.1	-19.3	30.8	69.2*
CCN(CC)C(=O)Oc1ccc2c(=O)c(-c3ccc(OC)cc3)c(C)oc2c1	-12.4	45.1*	36.3	.	33.5	30.0
COc1cc(/C=N/NC(=S)NC2CC3C=CC2C3)cc(OC)c1OC (stereo unspecified)	23.0	49.0*	11.4	-15.6	41.2	30.8*
COc1ccc(-c2ccc(SCC(=O)c3cccs3)nn2)cc1	-7.8	42.7*	20.3	.	12.5	28.6
Cc1cc(NC(=O)c2cccc(Oc3ccccc3)c2)n[nH]1	1.1	61.0*	36.9	18.0	2.7	66.0*
O=C(Cn1c(=O)c2sccc2n(Cc2ccc([N+](=O)[O-])cc2)c1=O)NCCc1ccccc1	1.8	2.1	22.2	6.7	2.5	.
CN(CC(=O)OCC(N)=O)S(=O)(=O)c1ccc(Cl)cc1	-5.6	40.2*	8.3	-20.5	3.6	-0.1
Cc1c(C(=O)NC2CCS(=O)(=O)C2)oc2ccccc12 (stereo unspecified)	-9.0	-10.2	2.9	-7.9	6.9	.
Cc1ccc(S(=O)(=O)/N=C(/NC(=S)Nc2ccccc2)c2ccccc2)cc1	11.0	45.7*	36.2	-9.9	37.0	-7.5
COCCNCCCOc1ccc(Br)cc1Cl	-2.0	-5.3	6.9	7.8	0.5	.
CCOc1ccc(N(C(C)C(=O)NC2CCCCCC2)S(C)(=O)=O)cc1 (stereo unspecified)	67.8	-4.7	14.5	-4.9	14.7	.
c1ccc(C(c2nnnn2C2CCCC2)N2CCN(c3nc4ccccc4s3)CC2)cc1 (stereo unspecified)	.	46.9*	36.4	-12.8	11.8	-18.9
Fc1ccc2[nH]c3c(c2c1)CN(C(=S)NCc1ccccc1)CC3	-7.6	40.5*	29.4	7.6	49.1	38.0*
O=C(Nc1ccc(NC(=O)c2cccs2)cn1)c1ccccc1	42.9	41.8*	-17.2	13.3	18.9	29.6*
O=C(Nc1cccc(F)c1)c1ccc2c(c1)OCO2	252.0	49.6*	18.8	4.5	42.4	6.2
Cc1noc(/C=C/N(C)C)c1S(=O)(=O)N1CCN(c2ccc(F)cc2)CC1	32.8	17.5	24.6	-23.1	22.1	.
COc1ccc(CCC(=O)OCC(=O)Nc2ccccc2)cc1	212.6	-15.3	-2.8	-4.4	10.1	.
O=C(Nc1nccs1)c1csc2c1CCCC2	-8.8	56.9*	35.0	-9.6	15.8	43.9*
CN1C[C@@H]2[C@@H]3C(=O)N(C)C(=O)[C@@H]3[C@](C)(C1=O)N2C(=O)c1ccc(Cl)cc1	.	.	.	3.4	.	.
CCN(CC)CCN(C(=O)c1cc2c(ccc3ccccc32)oc1=O)c1nc2cc3c(cc2s1)OCCO3	-23.8	50.0*	20.3	-10.0	30.5	30.9
COc1ccc(O)c(-c2cc(-c3cccc(Br)c3)n[nH]2)c1	59.3	52.7*	8.4	94.4*	-51.7	62.5*
SMILES	SUMO Mot1 rescue	TIM10 inh	tim10-1 inh	PfHsp90 set2	tim23-1 inh	tim10 confirm
O=C(Nc1ccc(-c2cn3ccccc3n2)cc1)c1ccc(Cl)cc1	12.9	2.6	-5.0	-26.8	11.5	.
O=C(Nc1ccc2c(c1)OCO2)c1cccs1	0.3	47.3*	37.5	21.2	39.1	36.6*
O=C(COC(=O)c1c(F)cccc1F)NCc1cccs1	9.4	70.7*	-4.6	.	7.9	-1.3
C=CCn1c(SCC(=O)C(C)(C)C)nnc1-c1cccs1	-5.6	0.5	17.4	.	18.5	.
Cc1ccccc1NCC(=O)N/N=C/c1c[nH]c2ccccc12	-2.7	46.7*	26.9	15.0	35.3	8.4
CS(=O)(=O)c1nc(-c2ccc(F)cc2)cc(C(F)(F)F)n1	.	.	.	9.4	.	.
CCOC(=O)[C@@H]1[C@H]2COc3ccc(Br)cc3[C@H]2N2C(=O)N(c3ccc(C(F)(F)F)cc3)C(=O)[C@]12C	6.8	14.7	4.3	25.5	26.5	.
Cc1c(C)n(Cc2ccccc2)c2ccc(C(=O)NCCN3CCOCC3)cc12	7.0	0.2	-4.4	12.4	-13.6	.
CC(=O)NNC(=O)c1sc(=S)n2c1[nH]c(=O)c1sccc12	1.4	6.0	8.2	3.8	-4.7	.
COc1cccc(-c2sc3ccccc3c2-c2ccc(OCCN(C)C)cc2)c1	-23.8	50.0*	-8.1	37.6	-0.7	52.2*
COc1cc(NS(=O)(=O)c2ccc(NC(=O)CCC(=O)O)cc2)nc(OC)n1	-6.7	6.8	-10.1	12.6	14.4	.
COc1cc(-n2nnnc2SC)c(OC)cc1Cl	3.8	17.5	3.8	1.1	12.8	.
COCc1[nH]nc2c1C(c1sccc1C)C(C#N)=C(N)O2 (stereo unspecified)	187.4	52.5*	34.4	7.7	30.7	28.1*
O=C(Nc1ccc(S(=O)(=O)N2CCc3ccccc32)cc1)c1ccc2c(c1)OCO2	8.7	43.9*	33.4	16.3	27.0	46.6*
Cn1cc(/C=C2/SC(=O)N(c3ccccc3)C2=O)c2ccccc21	27.2	14.7	20.2	-3.0	7.5	.
Cc1ccc(NC(=O)c2nc[nH]c2C(=O)N2CCc3ccccc3C2)cc1	-10.5	2.6	9.7	10.3	25.3	.
Cc1ccccc1NC(=O)OCc1ccccc1	6.6	-8.1	0.7	-13.2	2.1	.
CC(=O)c1cccc(N=Nc2c(C)[nH]c3ccccc23)c1	28.8	41.2*	21.0	-24.9	16.9	29.2
COC(=O)c1ccc(C(=O)N(Cc2ccccc2)c2ccccc2)cc1	-8.8	46.3*	15.4	-15.0	16.1	-6.6
Cn1c(=O)n(Cc2ccccc2)c(=O)c2c1nc1n2CCCN1C1CCCCC1	-3.8	41.0*	33.0	-65.4	17.9	26.8
Cc1nc2c(-c3ccccc3)c(C)nn2c(N)c1-c1ccccc1	-0.8	32.4	32.3	-2.3	36.3	.
COc1cc(C(=O)Nc2ccc(N3CCN(C(=O)c4ccc(C)cc4)CC3)cc2)cc(OC)c1OC	6.6	9.1	23.6	42.5	17.9	.
COC(=O)C(Cc1ccccc1)NC(=O)CCNC(=O)c1ccco1 (stereo unspecified)	4.6	-2.0	22.8	13.4	11.0	.
Cc1cccc(N/N=C/c2ccc(O)c(O)c2O)c1	30.3	4.3	7.0	15.5	9.7	.
Nc1c(C(=O)Nc2ccccc2Cl)nnn1-c1ccc2c(c1)OCCO2	-11.7	-13.3	-19.2	-51.7	-10.1	.
